Experimental data published in PubChem BioAssay.
Several values for one entry are separate records, joined by “and”; a condition that tells them apart may be missing. Equal values may be shown once. Activity calls are given as the source filed them.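 The calls were made as follows, unless noted: active = inhibition at or above 50% relative to wild type and mutant plate controls; inactive = inhibition below 50%.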

Experiments:
[1] = inhibitors of TNFa-induced NFkB p65 translocation, primary screen, imaging, HUVEC, MLSMR starter and 10KST1 sets (AID 438;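 active = inhibition above 20% together with a positive visual image hit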;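 also: compound added about 3h40 before a 20 min TNFalpha stimulation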;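 as to inhibition: signal is the nuclear over cytoplasmic p65 intensity ratio per well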); conditions: HUVEC TNFa-induced p65 nuclear translocation; cell count: measured here: nuclei count (cytotoxicity indicator), at 2.08 µM; inhibition: at 2 µM, stronger effect = higher value, 0% TNFa-plus-vehicle, 100% no-TNFa wells
[2] = inhibitors of E-selectin induction by TNFa, primary screen, imaging, HUVEC, immunofluorescence, MLSMR starter and 10KST1 sets (AID 487;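 active = visually confirmed hit in the image check and inhibition above 20%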;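 as to inhibition: signal is fraction of cell area covered by stained E-selectin grains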;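 as to nuclei count: 100% = median nuclei count of all wells on the same plate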); conditions: HUVEC TNFalpha-induced E-selectin immunofluorescence imaging, at 2 µM; inhibition: stronger effect = higher value; nuclei count: measured here: cell number, toxicity
[3] = DUSP6 inhibitors restoring Erk phosphorylation by chemical complementation, primary imaging in DUSP6-transfected HeLa (AID 609;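 active = compounds giving at least 50% inhibition in the cell-based MKP-3 phosphatase rescue imaging test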;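 as to inhibition: phospho-Erk level distribution per well compared with pooled transfected vehicle control wells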); conditions: HeLa MKP-3 transfected, phospho-Erk imaging KS statistic, at 10 µM, cells stimulated with TPA for 15 min
[4] = target: Dual specificity protein phosphatase 6 (Homo sapiens) (UniProt Q16828); assay: as above; conditions: HeLa MKP-3 transfected, phospho-Erk imaging KS statistic; at 10 µM; stronger effect = higher value; cells stimulated with TPA for 15 min
Chain of Dual specificity protein phosphatase 6 (Homo sapiens) (Q16828 whole entry, looked up): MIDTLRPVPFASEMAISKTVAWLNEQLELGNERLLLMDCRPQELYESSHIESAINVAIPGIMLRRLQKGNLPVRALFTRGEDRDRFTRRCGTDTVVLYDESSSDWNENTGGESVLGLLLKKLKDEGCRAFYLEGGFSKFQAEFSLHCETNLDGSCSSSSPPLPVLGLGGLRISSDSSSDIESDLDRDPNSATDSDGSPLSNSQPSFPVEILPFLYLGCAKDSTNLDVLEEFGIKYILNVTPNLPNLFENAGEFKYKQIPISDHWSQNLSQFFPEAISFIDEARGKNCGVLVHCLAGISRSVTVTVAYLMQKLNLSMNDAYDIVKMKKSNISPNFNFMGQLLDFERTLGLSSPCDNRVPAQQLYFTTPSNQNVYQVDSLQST

[5] = target: Voltage-gated potassium channel subunit beta-2 (Rattus norvegicus) (UniProt P62483); assay: KvBeta enzyme negative modulators, primary screen, biochemical, NADPH fluorescence (AID 622;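 active = fluorescence slope higher than the sample average by over 3 SD, cut at about -0.22 in these data, passing the limit was not always enough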;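 also: slope of raw intensity against log time taken from 70 to 1610 s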); conditions: recombinant KvBeta, 4-cyanobenzaldehyde reduction, at 10 µM, stronger effect = higher value
Chain of Voltage-gated potassium channel subunit beta-2 (Rattus norvegicus) (P62483 whole entry, looked up): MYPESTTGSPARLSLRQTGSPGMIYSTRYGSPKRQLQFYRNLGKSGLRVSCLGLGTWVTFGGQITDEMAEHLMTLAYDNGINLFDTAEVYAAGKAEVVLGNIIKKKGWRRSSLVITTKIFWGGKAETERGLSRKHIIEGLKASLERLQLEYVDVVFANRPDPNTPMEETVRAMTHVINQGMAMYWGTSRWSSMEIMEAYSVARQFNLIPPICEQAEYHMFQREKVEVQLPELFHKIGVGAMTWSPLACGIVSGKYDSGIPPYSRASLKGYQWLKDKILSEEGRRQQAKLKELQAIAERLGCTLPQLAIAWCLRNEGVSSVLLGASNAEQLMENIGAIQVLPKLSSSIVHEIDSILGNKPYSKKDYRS

[6] = target: Voltage-gated potassium channel subunit beta-2 (Rattus norvegicus) (UniProt P62483); assay: KvBeta positive modulators, primary screen, biochemical, NADPH fluorescence (AID 623;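 active = NADPH fluorescence slope more negative than the mean of all samples by about 3 SD, 99.7% confidence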;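 also: fluorescence intensity change per second fitted from 20 to 320 s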); conditions: Recombinant KvBeta, NADPH fluorescence decrease slope, 10 min; at 10 µM; stronger effect = lower value
[7] = target: Alpha-2C adrenergic receptor (Homo sapiens) (UniProt P18825); assay: modulators of alpha2C/GIRK thallium flux, primary screen, cell-based, HEK293 alpha2C/GIRK1/2 (AID 624;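 active = fluorescence slope after compound addition differing from the mean of all screened samples at 99.7% confidence, in either direction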;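 also: slope of fluorescence ratio to pre-addition baseline per second over 15 to 24 s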); conditions: thallium flux BTC fluorescence, at 10 µM, actives lie on both sides
Chain of Alpha-2C adrenergic receptor (Homo sapiens) (P18825 whole entry, looked up): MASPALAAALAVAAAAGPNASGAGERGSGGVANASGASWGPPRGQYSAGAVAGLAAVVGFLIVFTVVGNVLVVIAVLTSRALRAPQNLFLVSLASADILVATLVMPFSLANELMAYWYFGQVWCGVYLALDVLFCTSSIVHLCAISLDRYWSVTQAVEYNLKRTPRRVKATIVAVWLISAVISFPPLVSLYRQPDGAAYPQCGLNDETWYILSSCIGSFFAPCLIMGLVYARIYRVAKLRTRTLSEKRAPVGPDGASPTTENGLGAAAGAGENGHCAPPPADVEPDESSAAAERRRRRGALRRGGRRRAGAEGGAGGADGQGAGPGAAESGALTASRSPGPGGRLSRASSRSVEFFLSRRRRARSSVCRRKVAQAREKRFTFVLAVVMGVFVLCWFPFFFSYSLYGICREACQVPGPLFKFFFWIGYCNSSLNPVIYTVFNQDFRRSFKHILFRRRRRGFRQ

[8] = inhibitors of Chlamydomonas gravitaxis, primary screen, whole organism, Chlamydomonas reinhardtii, WT vs cilia-less mutant, absorbance, 96-well (AID 463189); conditions: OD600 absorbance, 2 days, at 10 µM, stronger effect = higher value;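 also: 0% = wild type cc124 cells in DMSO and 100% = ciliumless bld1 mutant cells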
[9] = inhibitors of larval lipid processing in zebrafish, primary screen, whole organism, PED6 fluorescence, gall bladder and intestine (AID 686;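 active = a full or partial loss of lipid-probe fluorescence in the fish gall bladder, intestine or both, judged by eye; inactive = no fluorescence loss, or compound toxic to the fish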;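 also: larvae 5 to 7 days old with five fish per well; signal comes from phospholipase A2 cleavage of quenched PED6 carried via bile; overnight exposure to compound and PED6 before scoring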); conditions: Zebrafish larvae PED6 lipid processing, fluorescence scoring; screened at 20 µM (by protocol)
[10] = inhibitors of Sendai virus-induced IRF3 signaling, primary screen, TLR/RLR signaling modifier project, cell-based, Sendai virus stimulus, luciferase, 10K MLSCN set (AID 602276;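 active = inhibition at or above 50% at 10 µM; inactive = inhibition below 50%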;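 also: firefly luciferase from ISG56 promoter only with Renilla not read in this screen; 0% = Sendai virus plus DMSO and 100% = medium plus DMSO without virus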); conditions: HEK293 RL24 IRF3 luciferase reporter, at 10 µM, stronger effect = higher value
[11] = inhibitors of poly I:C-induced TLR3 signaling, primary screen, cell-based, poly I:C stimulus, luciferase, 10K MLSCN set (AID 602277;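 active = inhibition of the reporter signal at or above 50%; inactive = inhibition below 50%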); conditions: HEK293-TLR3 RL24 IRF3 luciferase reporter, at 10 µM, stronger effect = higher value
[12] = measured here: cell density z-score
[13] = measured here: nuclear c-Myc green intensity z-score
[14] = measured here: nuclear pErk red intensity z-score, stronger effect = higher value

Row | Compound | cell count [1] | inhibition [1] | inhibition [2] | nuclei count [2] | z-score [3, 12] | z-score [3, 13] | z-score [3, 14] | inhibition [4] | fluorescence slope [5] | NADPH fluorescence slope [6] | slope [7] | inhibition [8] | outcome [9] | inhibition [10] | inhibition [11]
1 | CC1=CC(c2ccccc2)n2nc(N3C(=O)C4CC=CCC4C3=O)nc2N1 (centres undefined) | 367 | -3.2% (inactive) | -63.7% (inactive) | 153% | 0.978 | -0.382 | -0.0463 | -5.26% (inactive) | -0.41 (inactive) | -0.000143 (inactive) | 0.00753 (inactive) | -3.33% (inactive) | – | – | –
2 | COc1cccc(-c2nc(NC(C)(C)C)c3ccccc3n2)c1O | 394 | 0% (inactive) | -39.6% (inactive) | 141% | 0.222 | 0.227 | 0.927 | -1.75% (inactive) | -0.422 (inactive) | -0.000132 (inactive) | 0.00293 (inactive) | 34.2% (inactive) | – | – | –
3 | O=c1[nH]c(-c2ccccn2)nc2ccccc12 | 336 | -9% (inactive) | -102% (inactive) | 126% | 0.0403 | 0.157 | -1.25 | 1.48% (inactive) | -0.555 (inactive) | -4.4e-05 (inactive) | 0.00479 (inactive) | 34.7% (inactive) | – | – | –
4 | CC1(C)S[C@@H]2[C@H](NC(=O)[C@H](C(=O)O)c3ccsc3)C(=O)N2[C@H]1C(=O)O | 519 | -8.9% (inactive) | -44% (inactive) | 99.7% | -1.03 | -0.916 | 0.566 | 7.39% (inactive) | -0.44 (inactive) | -4.7e-05 (inactive) | 0.00461 (inactive) | 11.7% (inactive) | inactive | 12.3% (inactive) | 36.3% (inactive)
5 | CCCn1c(=O)[nH]c(=O)c2[nH]cnc21 | 615 | -1.8% (inactive) | -98.8% (inactive) | 137% | 2.73 | -1.33 | 0.0338 | 19% (inactive) | -0.494 (inactive) | -7.3e-05 (inactive) | 0.00482 (inactive) | 4.71% (inactive) and 14.1% (inactive) | inactive | 18.8% (inactive) | 33.6% (inactive)
6 | Cc1cccc(C)c1N1C(=O)C2ON(c3ccccc3)C(c3ccncc3)C2C1=O (centres undefined) | 382 | -1.4% (inactive) | -151% (inactive) | 141% | 1.05 | 0.0518 | -0.286 | -1.75% (inactive) | -0.442 (inactive) | -0.000159 (inactive) | 0.00363 (inactive) | -6.35% (inactive) | – | – | –
7 | CCCOC(=O)C1[C@H]2C(=O)N(Cc3ccco3)C[C@]23C=C[C@H]1O3 (some centres undefined) | 337 | -2.3% (inactive) | -90.3% (inactive) | 155% | -0.841 | 0.28 | -0.596 | -7.01% (inactive) | -0.424 (inactive) | -0.000134 (inactive) | 0.00455 (inactive) | 1.77% (inactive) | – | – | –
8 | CCN(CC)CCn1c(O)c(N=O)c2ccccc21 | 314 | -11.6% (inactive) | -9% (inactive) | 111% | -0.589 | -0.252 | 0.221 | 21% (inactive) | -0.482 (inactive) | -3.1e-05 (inactive) | 0.00988 (inactive) | 0.498% (inactive) | – | – | –
9 | CCn1nc(C(=O)O)c(=O)c2cc3c(cc21)OCO3 | 692 | -0.9% (inactive) | -72.8% (inactive) | 125% | 0.431 | 0.329 | -0.702 | 1.48% (inactive) | -0.476 (inactive) | -5.5e-05 (inactive) | 0.00573 (inactive) | -5.01% (inactive) and 17.9% (inactive) | inactive | 8.87% (inactive) | 30.3% (inactive)
10 | CCOc1ccc(C2C(C(=O)c3ccc(C)o3)=C(O)C(=O)N2CCN2CCOCC2)cc1OC (centres undefined) | 248 | -6% (inactive) | -49.4% (inactive) | 93.8% | 0.462 | 0.354 | 0.737 | -12.3% (inactive) | -0.458 (inactive) | -2.1e-05 (inactive) | 0.00423 (inactive) | -15.3% (inactive) | – | – | –
11 | O=C1CC(N(O)C2CC(=O)N(Cc3ccccc3)C2=O)C(=O)N1Cc1ccccc1 (centres undefined) | 269 | -16.2% (inactive) | -15% (inactive) | 88.9% | -0.0667 | 1.6 | -0.253 | 3.5% (inactive) | -0.433 (inactive) | -5.6e-06 (inactive) | 0.0039 (inactive) | 13.4% (inactive) | – | – | –
12 | COc1ccc(NCc2cc3ccccc3[nH]c2=O)cc1 | 254 | -8.8% (inactive) | -69.8% (inactive) | 90% | -0.199 | -0.583 | 0.127 | -12.3% (inactive) | -0.408 (inactive) | -3.2e-05 (inactive) | 0.00788 (inactive) | 7.35% (inactive) | – | – | –
13 | CC(=O)O[C@H]1C(=O)[C@]2(C)[C@H]([C@H](OC(=O)c3ccccc3)[C@]3(O)C[C@H](OC(=O)[C@H](O)[C@@H](NC(=O)c4ccccc4)c4ccccc4)C(C)=C1C3(C)C)[C@]1(OC(C)=O)CO[C@@H]1C[C@@H]2O | 508 | -11.8% (inactive) | -188% (inactive) | 105% | 0.529 | 0.25 | 0.563 | -2.46% (inactive) | -0.449 (inactive) | -1.6e-05 (inactive) | 0.00483 (inactive) | 0.148% (inactive) | inactive | 17.7% (inactive) | 44.3% (inactive)
14 | Cc1ccc(N(Cc2cc3ccccc3[nH]c2=O)C(=O)c2ccco2)c(C)c1 | 332 | -14.8% (inactive) | -162% (inactive) | 173% | 0.558 | -1.26 | 0.6 | -14% (inactive) | -0.459 (inactive) | -0.000111 (inactive) | 0.00671 (inactive) | 12% (inactive) | – | – | –
15 | COC(=O)C1=C(C)N=C2SC(C)C(=O)N2C1/C=C/c1ccccc1OC (centres undefined) | 366 | 3.2% (inactive) | -74.7% (inactive) | 143% | -1.74 | 0.498 | 0.497 | -1.75% (inactive) | -0.423 (inactive) | -0.00012 (inactive) | 0.00673 (inactive) | -14.7% (inactive) | – | – | –
16 | CN1CCN(Cc2c(O)ccc3c(-c4ccccc4)cc(=O)oc23)CC1 | 362 | 6% (inactive) | -97.7% (inactive) | 124% | 0.437 | -1.09 | 0.493 | 1.48% (inactive) | -0.269 (inactive) | -2.1e-05 (inactive) | 0.00684 (inactive) | 8.71% (inactive) | – | – | –
17 | COc1cccc(C2C(C(=O)c3cccs3)=C(O)C(=O)N2c2cc(C)on2)c1 (centres undefined) | 316 | -1.9% (inactive) | -91.3% (inactive) | 148% | -0.295 | -1.2 | 1.95 | -7.01% (inactive) | -0.427 (inactive) | -0.000129 (inactive) | 0.00539 (inactive) | -2.3% (inactive) | – | – | –
18 | c1ccc(CN2CCN(c3nc(-c4ccccn4)nc4ccccc34)CC2)cc1 | 275 | -1.9% (inactive) | -134% (inactive) | 96.6% | 0.978 | -1.13 | -0.507 | 20.2% (inactive) | -0.498 (inactive) | 4.9e-06 (inactive) | 0.00604 (inactive) | 130% (active) | – | – | –
19 | Oc1ccc(Br)cc1-c1cc(-c2ccccc2F)[nH]n1 | 293 | 13% (inactive) | -88.6% (inactive) | 116% | -1.09 | 2.76 | -1.37 | -5.26% (inactive) | -0.479 (inactive) | -9.7e-05 (inactive) | 0.00987 (inactive) | -2.23% (inactive) | – | – | –
20 | Cc1cccc(N(Cc2cc3ccccc3[nH]c2=O)C(=O)c2ccco2)c1C | 391 | -8.8% (inactive) | -117% (inactive) | 150% | 0.27 | -0.684 | -0.0595 | 12.3% (inactive) | -0.439 (inactive) | -0.000168 (inactive) | 0.00782 (inactive) | 22.4% (inactive) | – | – | –
21 | CCC1CCCCN1c1nc(-c2cccc(OC)c2O)nc2ccccc12 (centres undefined) | 322 | 0.9% (inactive) | -128% (inactive) | 154% | -0.599 | 0.187 | 0.757 | -8.76% (inactive) | -0.454 (inactive) | -0.000132 (inactive) | 0.00525 (inactive) | 3.59% (inactive) | – | – | –
22 | COCCCNc1nc(-c2ccncc2)nc2ccccc12 | 419 | 1.9% (inactive) | -227% (inactive) | 126% | 1.01 | -0.929 | -0.825 | 18.2% (inactive) | -0.514 (inactive) | -8.3e-05 (inactive) | 0.00557 (inactive) | 138% (active) | – | – | –
23 | COc1ccccc1-c1cc(-c2cc(Cl)ccc2O)n[nH]1 | 259 | -13% (inactive) | -9.5% (inactive) | 129% | 1.7 | -0.531 | -0.306 | 7.01% (inactive) | -0.453 (inactive) | -1.7e-05 (inactive) | 0.0086 (inactive) | -19.8% (inactive) | – | – | –
24 | COc1cccc(-c2nc(NCCN3CCOCC3)c3ccccc3n2)c1O | 355 | -7.9% (inactive) | 21.8% (inactive) | 164% | -0.211 | -0.437 | -0.66 | 21% (inactive) | -0.395 (inactive) | -0.00024 (inactive) | 0.00346 (inactive) | 95% (active) | – | – | –
25 | C=CCOc1nc(-c2ccncc2)nc2ccccc12 | 345 | 4.5% (inactive) | -73.4% (inactive) | 130% | 0.583 | -0.0101 | -0.88 | 16.1% (inactive) | -0.491 (inactive) | -3.3e-05 (inactive) | 0.00589 (inactive) | 79.7% (active) | – | – | –
26 | COC(=O)c1ccc(C2/C(=C(/O)c3ccc(OC)cc3)C(=O)C(=O)N2c2cc(C)on2)cc1 (centres undefined) | 311 | -11.6% (inactive) | -76.7% (inactive) | 138% | 0.558 | -1.16 | -1.06 | 1.6e-07% (inactive) | -0.466 (inactive) | -5.4e-05 (inactive) | 0.00772 (inactive) | -6.24% (inactive) | – | – | –
